Assay results published in PubChem BioAssay (Tox21).
Results filed as inconclusive are left out. The source made the active and inactive calls. Unless noted, calls follow the shape of the dose curve; as a rule, active = well fitted curve in the direction sought with a large enough effect in the repeat runs; inconclusive = weak or mixed curves; inactive = no such curve, though single readings can be large; an effect the other way counts as inactive or inconclusive.

Experiments:
[1] = qHTS assay to identify small molecule agonists of the vitamin D receptor (VDR) signaling pathway - cell viability counter screen (AID 743224); settings: VDR-bla HEK293T viability, CellTiter-Glo luminescence, 16 h; series mostly up to 62.6 µM; also: % is scaled to controls: 0 for no effect and ±100 for the full control effect; nearly all actives have a fitted effect of over 50% in size
Method in brief: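 Plated VDR-bla cells (4 h, 37C) received compound, incubated 16 h, then LiveBLAzer substrate 2 h RT; CellTiter-Glo added afterwards, luminescence read at 30 min.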

[2] = qHTS assay to identify small molecule antagonists of the vitamin D receptor (VDR) signaling pathway - cell viability counter screen (AID 743225); settings: VDR-bla HEK293T viability, CellTiter-Glo luminescence, 16 h; series mostly up to 61 µM; also: % is scaled to controls: 0 for no effect and ±100 for the full control effect; nearly all actives have a fitted effect of over 50% in size
Method in brief: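 Cytotoxicity counter screen read by CellTiter-Glo luminescence (30 min, room temperature) in the same wells as the VDR-bla antagonist readout. HEK 293T VDR-UAS-bla cells had 16 h at 37C with compound and 3 nM (final) 1-alpha,25-dihydroxyvitamin D3, then 2 h with FRET substrate.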

[3] = qHTS assay to identify small molecule agonists of the NFkB signaling pathway - cell viability counter screen (AID 1159515; calls by dose curve; also: % is scaled to controls: 0 for no effect and ±100 for the full control effect; nearly all actives have a fitted effect of over 55% in size); settings: NFkB-bla ME-180 viability, CellTiter-Glo luminescence, 5 h; series mostly up to 61 µM
Method in brief: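 Using the same wells as the NFkB reporter read, ME-180 NFkB-bla cells given compounds for 5 hr were assessed for viability via CellTiter-Glo, with luminescence taken after a 30 min room-temperature incubation.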

[4] = qHTS assay to identify small molecule agonists of the endoplasmic reticulum stress response signaling pathway (AID 1159516; active = well fitted activation curve with a large enough effect in the signal ratio in the repeat runs, not every such curve was filed as active; the % refers to the signal ratio; also: % is scaled to controls: 0 for no effect and ±100 for the full control effect); settings: ESRE-bla HeLa, ER stress beta-lactamase reporter, 5 h; series mostly up to 61 µM
Method in brief: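 An ESRE-bla HeLa cell assay: compounds were pin-transferred from DMSO onto overnight-plated cells and left 5 hr at 37 C. Substrate was then loaded for 2 hr at room temperature before reading fluorescence at 460 nm and 530 nm.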

[5] = qHTS assay to identify small molecule agonists of the endoplasmic reticulum stress response signaling pathway - cell viability counter screen (AID 1159517; calls by dose curve;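 also: HeLa cells carrying an ER stress response element beta-lactamase reporter; % is scaled to controls: 0 for no effect and ±100 for the full control effect; nearly all actives have a fitted effect of over 50% in size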); settings: ESRE-bla HeLa viability, CellTiter-Glo luminescence, 5 h; series mostly up to 61 µM
Method in brief: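 HeLa cells carrying an ESRE-driven beta-lactamase reporter receive compound for 5 hr at 37 C. Cell viability is then gauged with CellTiter-Glo by luminescence, 30 min at room temperature.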

[6] = qHTS assay to identify small molecule antagonists of the retinoid-related orphan receptor gamma (ROR-gamma) signaling pathway - cell viability counter screen (AID 1159520); settings: Tet-on RORgamma CHO cells viability, ATP luminescence, 16 h; series mostly up to 92.4 µM; also: % is scaled to controls: 0 for no effect and ±100 for the full control effect; nearly all actives have a fitted effect of over 50% in size
Method in brief: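 Cytotoxicity was read from cellular ATP (CellTiter-Glo luminescence) after 16 hr at 37 C with 1 uM doxycycline induction. The inducer was added 2 hr after compound transfer to Tet-on ROR gamma CHO cells.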

[7] = qHTS assay to identify small molecule agonists of the AP-1 signaling pathway - cell viability counter screen (AID 1159525; calls by dose curve; also: nearly all actives have a fitted effect of over 55% in size); settings: ME-180 AP-1-bla cells viability, ATP luminescence, 5 h; series mostly up to 76.8 µM
Method in brief: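 Luminescent ATP readout (Cell Titer Glo, 30 min RT), normalised to DMSO and tetra n-octyl ammonium bromide controls. Cells were ME-180 AP-1-bla in 0.5% dialyzed FBS Opti-MEM, with a 5 h, 37 °C compound exposure.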

[8] = qHTS assay to identify small molecule agonists of the AP-1 signaling pathway (AID 1159526; calls by dose curve; also: % is scaled to controls: 0 for no effect and ±100 for the full control effect); settings: ME-180 (cervical carcinoma) AP-1-bla reporter, beta-lactamase FRET ratio, 5 h; series mostly up to 76.8 µM
[9] = qHTS assay to identify small molecule agonists of the RXR signaling pathway - cell viability counter screen (AID 1159529); settings: RXR-alpha-bla HEK293T viability, CellTiter-Glo, 16 h; series mostly up to 76.8 µM
Method in brief: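 CellTiter-Glo luminescence gave viability in the wells also read for beta-lactamase. Cells (RXR-alpha-UAS-bla HEK 293T, 2% charcoal-stripped FBS medium) had 5 hr plating, then 16 hr compound exposure at 37 C; tetraoctyl ammonium bromide served as positive control.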

[10] = qHTS assay to identify small molecule antagonists of the estrogen related receptor (ERR) signaling pathway from Tox21 library - cell viability counter screen (AID 1224834); settings: ERR reporter cells viability, CellTiter-Fluor, 17.5 h; series mostly up to 92.4 µM; also: % is scaled to controls: 0 for no effect and ±100 for the full control effect; nearly all actives have a fitted effect of over 30% in size
Method in brief: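 After 17.5 h of compound exposure at 37 C, ERR cells are incubated with CellTiter-Fluor for 30 min and fluorescence intensity serves as the viability measure.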

[11] = target: Nuclear receptor ROR-gamma (Homo sapiens) (UniProt P51449); experiment: qHTS assay to identify small molecule antagonists of the retinoid-related orphan receptor gamma (ROR-gamma) signaling pathway (AID 1159521); settings: Tet-on RORgamma CHO cells, RORE-luciferase, 16 h; series mostly up to 92.4 µM
Method in brief: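 Antagonist read-out: drop in luminescence (ONE-Glo) from an RORE-LUC reporter in CHO cells with doxycycline-inducible ROR-gamma; 2 hr compound pretreatment, 1 uM doxycycline, 16 hr incubation at 37 C.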

[12] = qHTS assay to identify small molecule antagonists of the retinoid acid receptor (RAR) signaling pathway - cell viability counter screen (AID 1159551); settings: C3RL4 cells viability, ATP luminescence (CellTiter-Glo), 6 h; series mostly up to 92.4 µM; also: % is scaled to controls: 0 for no effect and ±100 for the full control effect; nearly all actives have a fitted effect of over 35% in size
Method in brief: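 Retinol-stimulated (1 uM final) C3RL4 cells, compound 6 h, 37 C; readout CellTiter-Glo luminescence (ATP) after 30 min RT incubation.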

[13] = qHTS assay to identify small molecule antagonists of the retinoic acid receptor (RAR) signaling pathway (AID 1159552); settings: C3RL4 RARE luciferase reporter, retinol-stimulated, 6 h; series mostly up to 92.4 µM
Method in brief: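 Luminescent RARE reporter read-out in C3RL4 cells: 6 hr co-treatment at 37 C of test compounds with retinol at 1 uM final. Cells plated overnight beforehand; luciferase reagent incubated 30 min at room temperature before reading.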

[14] = target: Retinoic acid receptor RXR-alpha (Homo sapiens) (UniProt P19793); experiment: qHTS assay to identify small molecule agonists of the RXR signaling pathway (AID 1159527; calls by dose curve; also: % is scaled to controls: 0 for no effect and ±100 for the full control effect; nearly all actives have a fitted effect of over 35% in size); settings: HEK293T RXRa-UAS-bla, beta-lactamase ratio, 16 h; series mostly up to 76.8 µM
Sequence of Retinoic acid receptor RXR-alpha (Homo sapiens) (P19793 whole entry, looked up): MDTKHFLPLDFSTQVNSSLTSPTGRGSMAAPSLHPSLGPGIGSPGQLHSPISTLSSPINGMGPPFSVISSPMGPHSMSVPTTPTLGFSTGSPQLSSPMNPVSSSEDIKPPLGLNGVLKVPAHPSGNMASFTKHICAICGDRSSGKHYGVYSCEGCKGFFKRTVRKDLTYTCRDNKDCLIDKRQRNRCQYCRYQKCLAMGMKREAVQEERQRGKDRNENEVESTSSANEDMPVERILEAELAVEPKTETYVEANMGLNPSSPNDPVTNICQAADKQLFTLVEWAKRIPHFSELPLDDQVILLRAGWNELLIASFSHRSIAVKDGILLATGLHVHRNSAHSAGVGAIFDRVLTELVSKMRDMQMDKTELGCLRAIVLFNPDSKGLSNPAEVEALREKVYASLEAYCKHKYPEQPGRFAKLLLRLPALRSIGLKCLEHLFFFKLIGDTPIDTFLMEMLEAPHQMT
Method in brief: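 Agonist-mode beta-lactamase reporter assay: HEK 293T RXR-alpha-UAS-bla cells treated 16 hr at 37 C with compounds, 9-cis retinoic acid as positive control. LiveBLAzer FRET substrate, 405 nm excitation, 460/530 nm emission.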

[15] = qHTS assay to identify small molecule agonists of the retinoic acid receptor (RAR) signaling pathway (AID 1159553); settings: C3RL4 RARE luciferase reporter, agonist, 6 h; series mostly up to 73.3 µM; also: % is scaled to controls: 0 for no effect and ±100 for the full control effect
Method in brief: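 Reporter readout comes from luciferase under RARE control in C3RL4 cells; compound exposure lasts 6 hr at 37 C in 5% CO2, and luminescence is recorded following a 30 min room-temperature incubation with reagent.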

[16] = qHTS assay to identify small molecule antagonists of the estrogen related receptor signaling pathway with the pleiotropic PPARgamma coactivator (PGC) cell viability counter screen (AID 1224822; also: % is scaled to controls: 0 for no effect and ±100 for the full control effect); settings: ERR/PGC reporter cell line viability counter screen; series mostly up to 46.1 µM
Method in brief: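 PGC/ERR cells were plated at 2,000 per well and allowed 6 h to settle before compound addition. Following 17.5 h at 37 C, CellTiter-Fluor reagent was added and fluorescence was read 30 min later.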

CCCC[C@H]1CN(CC2CCOCC2)C(=O)OC12CCN(C1(C)CCN(C(=O)c3c(C)ncnc3C)CC1)CC2
inactive: Potency [1] | Potency [2] | Potency [3] | Potency [4] | outcome [5] | Potency [6] | Potency [7] | Potency [8] | Potency [9] | Potency [10]

CC(C)CCCC(C)CCO (configuration not stated)
inactive: Potency [2] | Potency [3] | Potency [4] | outcome [5] | Potency [6] | Potency [11] | Potency [8] | Potency [9] | Potency [12] | Potency [13]

CC(CN)CCCN (configuration not stated)
inactive: Potency [1] | Potency [2] | Potency [3] | Potency [4] | outcome [5] | Potency [6] | Potency [11] | Potency [8] | Potency [9] | Potency [13] | Potency [10]

NC[C@H]1O[C@H](O[C@H]2[C@H](O)[C@@H](O[C@H]3O[C@H](CO)[C@@H](O)[C@H](N)[C@H]3O)[C@H](N)C[C@@H]2N)[C@H](O)[C@@H](O)[C@@H]1O
inactive: activity change, negative = cytotoxicity [1] -10.2% [at 5.95 µM] | viability change, negative = cytotoxic [2] 9.2% [at 6.95 µM] | activity, negative = cytotoxic [3] -4.89% [at 6.95 µM] | activation [4] -2.16% [at 6.95 µM] | activity change, negative = cytotoxicity [5] -9.96% [at 6.95 µM] | activity, negative = cytotoxicity [6] 1.78% [at 8.39 µM] | activity change, negative = inhibition [11] -16.2% [at 8.39 µM] | activation [14] 3.4% [at 6.98 µM] | activity change, negative = cytotoxicity [9] -2.14% [at 6.97 µM] | activity change, negative = cytotoxicity [12] -0.107% [at 8.39 µM] | activity, negative = inhibition [13] 7.6% [at 8.39 µM] | viability change, negative = cytotoxic [10] -5.48% [at 8.39 µM]

C1CCC2OC2C1 (configuration not stated)
inactive: Potency [1] | Potency [2] | Potency [3] | Potency [4] | outcome [5] | Potency [6] | Potency [11] | Potency [8] | Potency [14] | Potency [12] | Potency [13] | Potency [10]

CCCc1ccccc1
inactive: Potency [1] | Potency [2] | Potency [3] | Potency [4] | outcome [5] | Potency [6] | Potency [11] | Potency [8] | Potency [9] | Potency [12] | Potency [13] | Potency [10]

CN(C)CC[C@@H](c1ccc(Br)cc1)c1ccccn1
inactive: Potency [1] | Potency [2] | Potency [3] | Potency [4] | outcome [5] | Potency [6] | Potency [11] | Potency [8] | Potency [14] | Potency [12] | Potency [13] | Potency [15] | outcome [16] | Potency [10]

CCCCCC(CO)CCC (configuration not stated)
inactive: Potency [1] | Potency [2] | Potency [3] | Potency [4] | outcome [5] | Potency [6] | Potency [7] | Potency [8] | Potency [9] | Potency [13] | Potency [10]

Cl/C(=C\n1cncn1)c1ccc(Cl)cc1Cl
inactive: Potency [1] | Potency [2] | Potency [3] | Potency [4] | outcome [5] | Potency [6] | Potency [11] | Potency [9] | Potency [12] | Potency [13]

CC(C(=O)O)c1ccc(-c2ccccc2)c(F)c1 (configuration not stated)
inactive: Potency [1] | Potency [2] | Potency [3] | Potency [4] | outcome [5] | Potency [6] | Potency [7] | Potency [8] | Potency [9] | Potency [12] | Potency [13] | Potency [15] | Potency [10]

COC(=O)C(C)=O
inactive: Potency [1] | Potency [2] | Potency [3] | Potency [4] | outcome [5] | Potency [6] | Potency [11] | Potency [8] | Potency [14] | Potency [12] | Potency [10]

CCOc1ccc(NC(=O)CC(C)=O)cc1
inactive: Potency [1] | Potency [2] | Potency [3] | Potency [4] | outcome [5] | Potency [6] | Potency [7] | Potency [8] | Potency [9] | Potency [13] | Potency [15] | Potency [10]

Cc1cc(NC(=O)C(=O)O)cc(C)c1Oc1ccc(O)c2c1CCC2
inactive: Potency [1] | Potency [2] | Potency [3] | Potency [4] | outcome [5] | Potency [6] | Potency [11] | Potency [8] | Potency [9] | Potency [10]

FC(F)(F)C(F)(F)C(F)(F)C(F)(F)C(F)(F)C(F)(F)CCI
inactive: Potency [1] | Potency [2] | Potency [3] | Potency [4] | outcome [5] | Potency [6] | Potency [11] | Potency [8] | Potency [9] | Potency [12] | Potency [13] | Potency [15] | Potency [10]

COC(=O)CSc1cc(N=c2sc(=O)n3n2CCCC3)c(F)cc1Cl
inactive: Potency [1] | Potency [2] | Potency [3] | Potency [4] | outcome [5] | Potency [6] | Potency [7] | Potency [8] | Potency [14] | Potency [12] | Potency [10]

O=S(=O)(O)c1ccc(O)c2ncccc12
inactive: Potency [1] | Potency [2] | Potency [3] | Potency [4] | outcome [5] | Potency [6] | Potency [11] | Potency [8] | Potency [9] | Potency [12] | Potency [10]

NC1CCN(c2nc3c(cc2F)c(=O)c(C(=O)O)cn3-c2ccc(F)cc2F)C1 (configuration not stated)
inactive: Potency [1] | Potency [2] | Potency [3] | Potency [4] | outcome [5] | Potency [6] | Potency [7] | Potency [8] | Potency [9] | Potency [12] | Potency [13] | Potency [15] | Potency [10]

CC/C(=C\C(=N/O)C(N)=O)C(C)[N+](=O)[O-] (configuration not stated)
inactive: Potency [1] | Potency [2] | Potency [3] | Potency [4] | outcome [5] | Potency [7] | Potency [8] | Potency [9] | Potency [12] | Potency [13] | Potency [10]

C=CCCCCCC
inactive: Potency [2] | Potency [3] | Potency [4] | outcome [5] | Potency [6] | Potency [12] | Potency [13] | Potency [10]

O=C(O)Cc1cc(I)c(Oc2ccc(O)c(I)c2)c(I)c1
inactive: Potency [3] | Potency [4] | outcome [5] | Potency [9] | Potency [12] | Potency [13] | Potency [10]
